Experimental data as given in PubChem BioAssay (NCATS).
Inconclusive results are not listed. Active and inactive are the calls of the source. Unless noted, calls follow the shape of the dose curve; as a rule, active = well fitted curve in the direction sought with a large enough effect; inconclusive = small, poorly fitted or top-dose-only effect, or another doubt; inactive = no such curve, though single readings can be large; an effect the other way counts as inactive or inconclusive.

What was measured:
[1] = molecular target: Lysosomal acid glucosylceramidase (Homo sapiens) (UniProt P04062); test: Glucocerebrosidase-p2 (AID 348; in the data active = potency below about 10 µM; also: potency is read from the fitted curve at half-maximal effect); details: purified GBA, blue fluorogenic substrate, 40 min
Lysosomal acid glucosylceramidase (Homo sapiens), sequence (P04062 whole entry, looked up): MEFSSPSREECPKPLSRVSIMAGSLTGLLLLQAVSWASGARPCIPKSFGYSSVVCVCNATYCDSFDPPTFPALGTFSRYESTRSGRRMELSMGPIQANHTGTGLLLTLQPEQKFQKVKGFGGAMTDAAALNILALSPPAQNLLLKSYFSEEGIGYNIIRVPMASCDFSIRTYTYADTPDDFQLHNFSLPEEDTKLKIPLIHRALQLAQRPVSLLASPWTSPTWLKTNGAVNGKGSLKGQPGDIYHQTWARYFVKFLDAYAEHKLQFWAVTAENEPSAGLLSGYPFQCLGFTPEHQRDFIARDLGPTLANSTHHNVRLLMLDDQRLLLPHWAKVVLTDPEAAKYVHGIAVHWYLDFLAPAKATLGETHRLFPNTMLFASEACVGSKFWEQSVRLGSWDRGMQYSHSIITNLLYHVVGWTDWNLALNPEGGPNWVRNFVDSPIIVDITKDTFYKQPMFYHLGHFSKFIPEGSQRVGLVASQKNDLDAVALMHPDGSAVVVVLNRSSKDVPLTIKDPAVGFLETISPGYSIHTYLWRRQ
Outline: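 Normal human glucocerebrosidase (0.2 nM) with blue fluorogenic substrate (80 uM final) in citrate/phosphate pH 5.9 with 10mM sodium taurocholate, 0.01% tween-20; 40 min RT, NaOH/glycine stop; fluorescence Ex 365/Em 440; AC50 from a titration from 0.6 nM upwards.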

[2] = molecular target: Cytochrome P450 1A2 (Homo sapiens) (UniProt P05177); test: p450-cyp1a2 (AID 410; calls by dose curve; also: potency is read from the fitted curve at half-maximal effect)
Cytochrome P450 1A2 (Homo sapiens), sequence (P05177 whole entry, looked up): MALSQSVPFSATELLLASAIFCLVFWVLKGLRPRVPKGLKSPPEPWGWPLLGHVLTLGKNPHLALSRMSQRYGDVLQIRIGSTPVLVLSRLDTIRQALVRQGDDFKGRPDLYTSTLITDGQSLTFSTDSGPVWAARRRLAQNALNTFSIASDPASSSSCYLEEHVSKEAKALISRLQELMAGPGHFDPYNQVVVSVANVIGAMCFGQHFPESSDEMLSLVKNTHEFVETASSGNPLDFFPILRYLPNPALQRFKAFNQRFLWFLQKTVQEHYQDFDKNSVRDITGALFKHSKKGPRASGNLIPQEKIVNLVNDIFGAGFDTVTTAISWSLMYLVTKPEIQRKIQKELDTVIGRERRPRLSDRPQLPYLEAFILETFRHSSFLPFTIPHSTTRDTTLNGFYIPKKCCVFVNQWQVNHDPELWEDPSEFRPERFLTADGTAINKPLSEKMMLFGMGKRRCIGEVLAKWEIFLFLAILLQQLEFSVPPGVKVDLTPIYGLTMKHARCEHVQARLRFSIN
Outline: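 Luminescent demethylation readout: Luciferin-ME (100uM, equal to Km) turned over by 20nM CYP1A2 for 60 min at room temperature after NADPH regeneration addition, following 10 min compound preincubation. Normalization used 57 uM furafylline as full inhibition.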

[3] = molecular target: Glucocorticoid receptor (Homo sapiens) (UniProt P04150); test: GR-GFP Redistribution (AID 450;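 active = compounds whose dose series gives a full or clear partial fitted curve of increased nuclear translocation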; also: potency is read from the fitted curve at half-maximal effect); details: U2OS GR-GFP nuclear translocation, laser cytometry, 2 h
Glucocorticoid receptor (Homo sapiens), sequence (P04150 whole entry, looked up, the tested form may be a part): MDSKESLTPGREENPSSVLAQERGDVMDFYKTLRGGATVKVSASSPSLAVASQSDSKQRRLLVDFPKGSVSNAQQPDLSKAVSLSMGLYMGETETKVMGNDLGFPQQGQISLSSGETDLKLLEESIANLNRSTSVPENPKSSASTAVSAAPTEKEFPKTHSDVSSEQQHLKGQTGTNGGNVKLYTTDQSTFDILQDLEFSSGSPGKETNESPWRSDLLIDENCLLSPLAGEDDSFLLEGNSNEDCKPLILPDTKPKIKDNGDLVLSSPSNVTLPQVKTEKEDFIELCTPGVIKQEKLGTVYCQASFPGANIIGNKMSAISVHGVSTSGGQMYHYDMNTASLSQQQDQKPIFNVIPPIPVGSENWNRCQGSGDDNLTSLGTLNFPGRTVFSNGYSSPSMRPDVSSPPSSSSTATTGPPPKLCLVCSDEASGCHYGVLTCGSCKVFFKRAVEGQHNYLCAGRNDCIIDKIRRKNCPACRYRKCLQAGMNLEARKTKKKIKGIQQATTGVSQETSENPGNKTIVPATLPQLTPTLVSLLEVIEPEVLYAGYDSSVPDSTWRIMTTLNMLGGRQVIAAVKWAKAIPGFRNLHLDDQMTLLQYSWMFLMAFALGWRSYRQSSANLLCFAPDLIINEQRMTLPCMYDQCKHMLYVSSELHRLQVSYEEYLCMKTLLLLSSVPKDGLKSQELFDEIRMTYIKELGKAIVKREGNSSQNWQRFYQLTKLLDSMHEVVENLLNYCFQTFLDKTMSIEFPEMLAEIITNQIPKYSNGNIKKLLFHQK

[4] = molecular target: Glucocorticoid receptor (Homo sapiens) (UniProt P04150); test: GR-EFC Redistribution (AID 451; calls by dose curve; also: potency is read from the fitted curve at half-maximal effect); details: CHO-K1 GR-EFC translocation, beta-gal luminescence, 2 h
Outline: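 CHO-K1 cells expressing nuclear EA and GR-ED fragments of b-gal; compounds titrated up to 46 uM final, 2 h at 37 C. GR nuclear translocation read as complemented b-gal luminescence after 1 h RT detection.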

[5] = molecular target: Mitogen-activated protein kinase 10 (Mus musculus) (UniProt Q61831); test: JNK3 AlphaScreen Assay (AID 530; active = well fitted curve in either direction with a large enough effect, not every such curve was filed as active;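 also: kinase came from lysate of stimulated human HepG2 cells; signal reports phosphorylation of biotinylated GST-cJun 1-79 at Ser73 with 10 µM ATP; % is scaled to controls: 0 for no effect and ±100 for the full control effect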)
Outline: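 Activity was read by AlphaScreen after JNK3-containing HepG2 lysate (cytokine pre-activated) phosphorylated biotinylated GST-cJun with 10 uM ATP at room temperature. Phospho-Ser73 cJun antibody with Protein-A acceptor beads provided detection.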

[6] = molecular target: 3',5'-cyclic-AMP phosphodiesterase 4B (Homo sapiens) (UniProt Q07343); test: qHTS Assay for Inhibitors of PDE-IV (AID 607; active = well fitted activation curve with a large enough effect in the main read-out, with a control signal flat, not every such curve was filed as active; also: % of control where 0% means no effect)
3',5'-cyclic-AMP phosphodiesterase 4B (Homo sapiens), sequence (Q07343 whole entry, looked up): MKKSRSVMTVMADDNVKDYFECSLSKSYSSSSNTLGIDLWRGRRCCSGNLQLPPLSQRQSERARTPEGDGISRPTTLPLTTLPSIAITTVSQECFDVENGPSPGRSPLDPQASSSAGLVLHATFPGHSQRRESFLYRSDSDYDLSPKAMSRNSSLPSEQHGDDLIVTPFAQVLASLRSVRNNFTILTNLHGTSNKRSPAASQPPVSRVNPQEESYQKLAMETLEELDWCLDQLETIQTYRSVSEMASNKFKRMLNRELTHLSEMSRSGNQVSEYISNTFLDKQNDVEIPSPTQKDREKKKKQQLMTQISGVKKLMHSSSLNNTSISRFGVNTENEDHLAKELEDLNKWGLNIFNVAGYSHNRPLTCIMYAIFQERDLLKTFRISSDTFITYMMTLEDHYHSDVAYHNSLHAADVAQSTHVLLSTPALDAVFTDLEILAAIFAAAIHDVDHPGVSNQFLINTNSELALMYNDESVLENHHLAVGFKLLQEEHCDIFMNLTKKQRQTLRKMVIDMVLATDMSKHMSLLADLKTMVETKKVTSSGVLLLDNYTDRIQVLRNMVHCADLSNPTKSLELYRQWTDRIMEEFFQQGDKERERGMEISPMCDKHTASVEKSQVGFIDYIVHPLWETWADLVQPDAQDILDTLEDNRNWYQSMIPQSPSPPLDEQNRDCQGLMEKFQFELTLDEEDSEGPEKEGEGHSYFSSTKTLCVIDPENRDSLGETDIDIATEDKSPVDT
Outline: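 Live HEK293 cells with a modified cyclic nucleotide-gated (CNG) channel report intracellular cAMP via membrane-potential dye fluorescence (ex 535/em 590 nm). Endogenous PDE-IV was targeted. Compounds were tested at up to 22.9 uM final; RO 20-1724 100 uM served as control.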

[7] = molecular target: Cytochrome P450 3A4 (Homo sapiens) (UniProt P08684); test: qHTS Assay for Activators of Cytochrome P450 3A4 (AID 885); also: nearly all actives have a fitted effect of over 65% in size
Cytochrome P450 3A4 (Homo sapiens), sequence (P08684 whole entry, looked up): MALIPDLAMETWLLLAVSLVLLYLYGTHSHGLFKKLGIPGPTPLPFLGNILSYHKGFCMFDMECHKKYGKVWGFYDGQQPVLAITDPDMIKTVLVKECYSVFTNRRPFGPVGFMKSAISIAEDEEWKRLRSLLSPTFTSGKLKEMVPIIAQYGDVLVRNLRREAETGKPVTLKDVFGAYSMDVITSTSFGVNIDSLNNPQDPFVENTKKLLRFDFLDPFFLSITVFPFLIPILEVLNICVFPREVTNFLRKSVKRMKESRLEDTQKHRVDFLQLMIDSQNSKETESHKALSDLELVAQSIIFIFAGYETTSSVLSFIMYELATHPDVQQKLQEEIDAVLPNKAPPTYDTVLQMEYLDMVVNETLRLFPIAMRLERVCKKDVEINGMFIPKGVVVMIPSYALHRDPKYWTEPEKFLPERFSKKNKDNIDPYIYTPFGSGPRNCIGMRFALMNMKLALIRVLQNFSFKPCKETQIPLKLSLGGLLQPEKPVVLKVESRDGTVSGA
Outline: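 Using 20nM recombinant human CYP3A4 in potassium phosphate (200mM), substrate Luciferin-PPXE at 25uM, luminescent luciferin detection followed a 60-min RT NADPH reaction; data scaled to 57 uM ketoconazole.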

[8] = qHTS Assay for Identification of Small Molecule Agonists for Hypoxia Response Element Signaling Pathway (AID 914; active = well fitted activation curve with a large enough effect in the signal ratio, with a control signal flat, not every such curve was filed as active; the % refers to the signal ratio; also: potency is read from the fitted curve at half-maximal effect); details: ME-180 HRE-bla reporter, beta-lactamase ratio, CoCl2, 17 h; activation: stronger effect = higher value
Outline: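 AC50 values come from titration-series %Activity, taken as the 460/530nm ratio of CCF4 fluorescence (excitation 405nm). CellSensor HRE-bla ME-180 cells were treated 17 hours at 37 C with compound plus an EC50 level of CoCl2.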

[9] = molecular target: Dual specificity protein kinase CLK4 (Homo sapiens) (UniProt Q9HAZ1); test: qHTS Assay for Inhibitors of CDC-like Kinase 4 (Kinase-Glo Assay) (AID 1770); also: % is scaled to controls: 0 for no effect and ±100 for the full control effect; nearly all actives have a fitted effect of over 65% in size
Dual specificity protein kinase CLK4 (Homo sapiens), sequence (Q9HAZ1 whole entry, looked up): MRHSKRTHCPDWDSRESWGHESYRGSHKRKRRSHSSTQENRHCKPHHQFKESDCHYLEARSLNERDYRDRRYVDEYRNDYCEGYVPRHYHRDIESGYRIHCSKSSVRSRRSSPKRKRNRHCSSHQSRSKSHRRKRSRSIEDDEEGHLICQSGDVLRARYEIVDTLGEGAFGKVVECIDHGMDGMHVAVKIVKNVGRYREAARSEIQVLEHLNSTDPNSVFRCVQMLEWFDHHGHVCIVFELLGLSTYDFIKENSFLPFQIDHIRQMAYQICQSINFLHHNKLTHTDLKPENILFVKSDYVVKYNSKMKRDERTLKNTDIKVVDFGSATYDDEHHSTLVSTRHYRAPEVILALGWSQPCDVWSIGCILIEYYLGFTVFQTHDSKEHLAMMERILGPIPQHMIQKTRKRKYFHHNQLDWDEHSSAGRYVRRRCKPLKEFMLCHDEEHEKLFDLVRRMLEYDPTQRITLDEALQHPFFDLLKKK
Outline: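 Readout: Kinase-Glo luminescence from ATP left after a 4.5 h room-temperature reaction of 25 nM Clk4 with 100 uM RS peptide and 1 uM ATP (final). Buffer: 25 mM Tris pH 7.5, 10 mM MgCl2.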

[10] = molecular target: Dual specificity protein kinase CLK4 (Homo sapiens) (UniProt Q9HAZ1); test: qHTS Assay for Inhibitors of CDC-like Kinase 4 (ADP-Glo Assay) (AID 1771); also: % is scaled to controls: 0 for no effect and ±100 for the full control effect; nearly all actives have a fitted effect of over 70% in size
Outline: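 ADP production was read by ADP-Glo luminescence after residual ATP depletion, following 1 h room-temperature reaction of 25 nM Clk4, 1 uM ATP and 100 uM RS peptide with MgCl2, EGTA, DTT and Triton X-100.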

[11] = molecular target: Dual specificity protein kinase CLK4 (Homo sapiens) (UniProt Q9HAZ1); test: qHTS Assay for Inhibitors of CDC-like Kinase 4 (ADP-FP Assay) (AID 1795);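 also: recombinant human CLK4 phosphorylating RS repeat peptide at 1 µM ATP; % is scaled to controls: 0 for no effect and ±100 for the full control effect; nearly all actives have a fitted effect of over 60% in size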
Outline: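 FP readout: Orange Transcreener ADP2 tracer (4 nM) plus ADP antibody, read after 30 min at room temperature. Kinase step: 6.25 nM Clk4, 100 uM RS peptide, 1 uM ATP, pH 7.5, 1 h.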

[12] = molecular target: Ubiquitin carboxyl-terminal hydrolase 1 (Homo sapiens) (UniProt O94782); test: Inhibitors of USP1/UAF1: Pilot qHTS (AID 504865);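 also: rhodamine fluorescence freed from ubiquitin-rhodamine substrate followed over time; top concentration of the series differs between compounds; % is scaled to controls: 0 for no effect and ±100 for the full control effect; nearly all actives have a fitted effect of over 35% in size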
Ubiquitin carboxyl-terminal hydrolase 1 (Homo sapiens), sequence (O94782 whole entry, looked up): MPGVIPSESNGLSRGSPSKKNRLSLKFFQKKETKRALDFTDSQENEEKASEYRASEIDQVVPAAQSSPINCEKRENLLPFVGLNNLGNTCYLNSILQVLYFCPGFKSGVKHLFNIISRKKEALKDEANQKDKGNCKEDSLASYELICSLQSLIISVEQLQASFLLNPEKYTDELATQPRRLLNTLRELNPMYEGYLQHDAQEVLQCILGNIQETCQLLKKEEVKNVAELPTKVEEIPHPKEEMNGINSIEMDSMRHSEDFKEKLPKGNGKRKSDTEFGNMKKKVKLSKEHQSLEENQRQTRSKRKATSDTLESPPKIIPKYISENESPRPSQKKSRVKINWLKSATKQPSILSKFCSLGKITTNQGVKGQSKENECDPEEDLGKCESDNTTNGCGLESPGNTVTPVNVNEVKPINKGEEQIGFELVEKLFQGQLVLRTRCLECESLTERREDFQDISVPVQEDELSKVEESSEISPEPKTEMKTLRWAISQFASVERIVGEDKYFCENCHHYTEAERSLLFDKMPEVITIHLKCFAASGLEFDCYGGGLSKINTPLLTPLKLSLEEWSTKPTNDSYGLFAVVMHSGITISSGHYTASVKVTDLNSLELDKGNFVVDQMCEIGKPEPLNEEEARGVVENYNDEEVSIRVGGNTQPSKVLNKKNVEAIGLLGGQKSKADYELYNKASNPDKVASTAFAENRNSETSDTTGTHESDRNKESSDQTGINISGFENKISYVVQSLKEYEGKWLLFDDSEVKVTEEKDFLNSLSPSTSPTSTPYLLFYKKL
Outline: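 1nM USP1/UAF1 + cpd, 15 min RT; start w/ Ub-Rho 150nM final; kinetic FL 480/540 nm, 6 reads q60 s. Buffer 50mM HEPES pH 7.8, 0.5mM EDTA, 1mM TCEP, 0.01% Tween-20, 0.1 mg/ml BSA.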

[13] = Counterscreen qHTS for small molecule stabilizers of the endoplasmic reticulum resident proteome: GLuc-NoTag assay (AID 1508627); also: potency is read from the fitted curve at half-maximal effect;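 as to activity change, negative = inhibition: 0% = thapsigargin alone and -100% = DMSO vehicle control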
Outline: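 Counterscreen line: SH-SY5Y-GLuc-NoTag. Seed, 5 h; compound, 19 h; thapsigargin 100 nM, 4 h; 37C/5% CO2. Readout: secreted GLuc luminescence, coelenterazine 0.07x final, no lysis.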

[14] = Confirmatory qHTS for small molecule stabilizers of the endoplasmic reticulum resident proteome: Secreted ER Calcium Modulated Protein (SERCaMP) assay (AID 1508628); also: nearly all actives have a fitted effect of over 40% in size; also: potency is read from the fitted curve at half-maximal effect
Outline: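 Reporter secretion upon ER calcium depletion (100 nM thapsigargin, 4 h, 37C) is measured as medium luminescence with coelenterazine, after 16 h compound pretreatment of SH-SY5Y-GLuc-SERCaMP cells; primary at three concentrations up to 38.3 uM, follow-up at 11 (up to 76.6 uM).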

[15] = qHTS Assay for Lipid Storage Modulators (AID 1519; calls by dose curve); details: Drosophila S3 cells, BODIPY lipid droplet/cell ratio, laser cytometry, cells loaded with oleic acid; for activity change, negative = inhibition: at 57.5 µM (top of the series)
Outline: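 Cells seeded at 5,000 per well were treated with compounds over a concentration series and loaded with oleic acid (400 uM, as added). Lipid droplet fluorescence (488 nm excitation, 500-530 nm channel) was read by laser-scanning cytometry and normalized to 20 uM Triacsin C.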

[16] = molecular target: Cytochrome P450 2C19 (Homo sapiens) (UniProt P33261); test: qHTS Assay for Inhibitors and Substrates of Cytochrome P450 2C19 (AID 899); also: % is scaled to controls: 0 for no effect and ±100 for the full control effect; nearly all actives have a fitted effect of over 60% in size
Outline: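 Luminescent read-out of luciferin formed from Luciferin-H EGE (10uM, equal to KM). Enzyme 5nM in 50mM KPO4; compound added, 10 min at 37C, then NADPH regenerating system for 60 min at 37C. Full inhibition defined by 57uM ketoconazole.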

[17] = Cell Viability qHTS for small molecule stabilizers of the endoplasmic reticulum resident proteome (AID 1508629); details: cell viability counter-screen, 100 nM thapsigargin for final 4 h;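 also: compound exposure about 46 h in total before the viability read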; also: potency is read from the fitted curve at half-maximal effect
[18] = AP1 Signaling Pathway (AID 357; active = well fitted curve in either direction with a large enough effect, not every such curve was filed as active;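 also: ME-180 reporter cells stimulated with EGF at its EC50 level; % is scaled to controls: 0 for no effect and ±100 for the full control effect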); details: ME-180 AP-1-bla reporter, EGF-induced, beta-lactamase ratio, 5 h; at 7.69 µM (top of the series) unless noted
Outline: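 Read-out was the 460nm/530nm emission ratio (excitation 405nm) after CCF4 loading for 2.5 hours at room temperature. Cells carried an AP-1-driven beta-lactamase reporter, were stimulated with EC50 EGF plus compound for 5 hours, and AC50 values came from titrations.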

[19] = NFAT Signaling Pathway (AID 444; active = well fitted curve in either direction with a large enough effect, not every such curve was filed as active;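 also: carbachol stimulus at about its EC50 of 1 µM final; % is scaled to controls: 0 for no effect and ±100 for the full control effect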); details: Jurkat NFAT-bla M1, carbachol, beta-lactamase ratio, 5 h; at 7.69 µM (top of the series) unless noted
Outline: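 Jurkat cells with NFAT-driven β-lactamase reporter and co-expressed M1 receptor, stimulated with carbachol (final 1 uM, ~EC50), compound titration, 5 h at 37 °C. CCF4 loaded 1 h at RT; 460/530 nm ratio gave %activity and AC50.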

[20] = Stat Signaling Pathway (AID 446; active = well fitted curve in either direction with a large enough effect, not every such curve was filed as active;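 also: ME-180 cervical cancer cells given 40 pM IL-6 alongside compound; SIE-controlled beta-lactamase reporter measured as 460/530 nm FRET emission ratio; % is scaled to controls: 0 for no effect and ±100 for the full control effect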); details: ME-180 (cervical carcinoma) SIE beta-lactamase reporter, IL-6 stimulated, 5 h; at 7.69 µM (top of the series) unless noted
Outline: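 Overnight-plated ME-180 cells bearing a STAT Inducible Element beta-lactamase reporter; 5 h co-exposure to compound and 40 pM IL-6; values normalized to 300 pM IL-6 and 125 nM JAK inhibitor controls.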

[21] = molecular target: Cytochrome P450 2D6 (Homo sapiens) (UniProt P10635); test: qHTS Assay for Inhibitors and Substrates of Cytochrome P450 2D6 (AID 891); also: potency is read from the fitted curve at half-maximal effect; nearly all actives have a fitted effect of over 60% in size
Cytochrome P450 2D6 (Homo sapiens), sequence (P10635 whole entry, looked up): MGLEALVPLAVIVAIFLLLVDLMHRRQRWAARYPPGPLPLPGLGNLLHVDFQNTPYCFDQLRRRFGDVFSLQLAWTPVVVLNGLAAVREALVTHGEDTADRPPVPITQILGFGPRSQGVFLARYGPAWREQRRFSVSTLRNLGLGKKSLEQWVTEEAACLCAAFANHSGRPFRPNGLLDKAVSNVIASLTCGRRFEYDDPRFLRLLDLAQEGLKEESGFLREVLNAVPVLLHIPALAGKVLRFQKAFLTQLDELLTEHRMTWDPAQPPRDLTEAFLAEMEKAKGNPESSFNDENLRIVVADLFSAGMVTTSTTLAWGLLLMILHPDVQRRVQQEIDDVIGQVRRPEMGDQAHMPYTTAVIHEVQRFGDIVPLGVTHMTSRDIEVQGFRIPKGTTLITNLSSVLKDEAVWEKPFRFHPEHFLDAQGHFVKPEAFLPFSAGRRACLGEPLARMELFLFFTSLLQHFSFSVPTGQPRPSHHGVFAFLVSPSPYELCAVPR
Outline: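 Luminescent read-out of luciferin formed by 5 nM human CYP2D6 demethylating 30 uM Luciferin-ME EGE (Km level) over 60 min at room temperature after NADPH regeneration addition. Data normalized to full inhibition by 1.43 uM quinidine.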

[22] = measured here: cell count channel max response
[23] = measured here: lipid channel max response

O=c1c(-c2ccccc2)nc2cnc(N3CCNCC3)nc2n1-c1ccccc1
inactive: Potency [1] > 11.4 µM | Potency [3] > 9.22 µM | Potency [4] > 46 µM | outcome [5] | Potency [6] | Potency [7] | Potency [9] | Potency [10] | Potency [11] | Potency [12] | Potency [13] | Potency [14]
active: Potency [2] 7.94 µM | Potency [8] 3.16 µM

CN1CCN(c2ncc3nc(-c4cc(F)cc(F)c4)c(=O)n(-c4ccccc4)c3n2)CC1
13.7%: max response [15, 22]
14.9%: max response [15, 23]
inactive: Potency [1] > 11.4 µM | Potency [3] > 9.22 µM | Potency [4] > 46 µM | outcome [5] | activity change, negative = inhibition [15] 2.22% | Potency [13] | Potency [14]

O=c1c(-c2ccc(F)cc2)nc2cnc(N3CCNCC3)nc2n1-c1ccccc1
25.6%: max response [15, 23]
active: Potency [2] 10 µM
19.9%: max response [15, 22]
inactive: Potency [1] > 11.4 µM | Potency [4] > 46 µM | Potency [6] | Potency [7] | Potency [16] | activity change, negative = inhibition [15] 6.93% | Potency [9] | Potency [10] | Potency [11] | Potency [12] | Potency [13] | Potency [14] | max response [17] -15.9%

O=C(Nc1cccc(F)c1)N1CCC2(CC1)CCN(S(=O)(=O)c1ccccc1)CC2
1.82%: max response [15, 23]
0.271%: max response [15, 22]
inactive: Potency [1] > 11.4 µM | activity change, negative = inhibition [18] -14.1% | activity change, negative = inhibition [19] 11.4% | activity, negative = inhibition [20] -8.13% | Potency [4] > 46 µM | outcome [5] | Potency [6] | activity change, negative = inhibition [15] -0.528% | Potency [13] | Potency [14] | max response [17] 3.59%

COc1ccc(-c2nc3cnc(N4CCN(C)CC4)nc3n(-c3ccc(OC)cc3)c2=O)cc1
active: Potency [2] 15.8 µM | Potency [8] 3.16 µM
inactive: Potency [1] > 11.4 µM | activity change, negative = inhibition [18] 41.4% | Potency [3] > 9.22 µM | Potency [4] > 46 µM | outcome [5] | Potency [6] | activity change, negative = inhibition [15] 3.89% | Potency [9] | Potency [10] | Potency [11] | Potency [12] | Potency [13] | Potency [14]
29.8%: max response [15, 23]
28.9%: max response [15, 22]

COc1c2c(c(C(=O)/C=C/C(C)=C/c3ccccc3)c3c1OCO3)CCN(C)C2
inactive: Potency [13]

COc1ccc(C2Nc3ccccc3C(=O)N2c2ccccc2)cc1COc1ccc(NC(C)=O)cc1 (centres undefined)
inactive: Potency [13]

CCNc1ncc2nc(CCc3ccccc3)c(=O)n(CCOC)c2n1
inactive: activity change, negative = inhibition [18] 0.721% | activity change, negative = inhibition [19] 2.18% | activity, negative = inhibition [20] -8.07% | Potency [3] > 9.22 µM | Potency [4] > 46 µM | outcome [5] | Potency [7] | Potency [13] | max response [17] 18.6%
active: Potency [2] 2 µM | Potency [21] 0.398 µM | Potency [14] 35.5 µM

COc1ccc(NC(=O)N2CCC3(CC2)CCN(S(=O)(=O)c2ccccc2)CC3)cc1
inactive: activity change, negative = inhibition [18] -24% | activity change, negative = inhibition [19] -21.7% | activity, negative = inhibition [20] -16.7% | Potency [4] > 46 µM | outcome [5] | Potency [6] | Potency [7] | activity change, negative = inhibition [15] 2.68% | Potency [13] | Potency [14] | max response [17] -18.8%
8.36%: max response [15, 23]
2.58%: max response [15, 22]
active: Potency [2] 31.6 µM

Cc1nc2cnc(N3CCNCC3)nc2n(CCc2ccccc2)c1=O
active: Potency [14] 31.6 µM
inactive: Potency [1] > 11.4 µM | activity change, negative = inhibition [18] -1.97% | activity change, negative = inhibition [19] -13.2% | activity, negative = inhibition [20] -13.8% | Potency [3] > 9.22 µM | Potency [4] > 46 µM | outcome [5] | Potency [6] | Potency [9] | Potency [10] | Potency [11] | Potency [12] | Potency [13]

COc1cc(CN2CCN(C(=O)c3ccc(-c4ccccc4)cc3)CC2)cc(OC)c1OC
inactive: Potency [13] | Potency [14]

OC[C@H]1NC[C@H](O)[C@@H](O)[C@@H]1O
inactive: Potency [13] | Potency [14] | max response [17] 6.89%

CC(=O)N[C@H]1C(O[C@@H]2O[C@H](C[C@@H](O)[C@H]3O[C@@H](N4CCC(=O)NC4=O)[C@H](O)[C@@H]3O)[C@H](O)[C@H](O)[C@H]2NC(=O)/C=C/CCCCCCCCCCC(C)C)OC(CO)[C@@H](O)[C@@H]1O (some centres undefined)
active: Potency [13] 35.5 µM | Potency [14] 0.562 µM | Potency [17] 0.398 µM
